Reference: PubChem BioAssay (EPA / NIEHS)
Several values for one entry are separate records, joined by “and”; a condition that tells them apart may be missing. Equal values may be shown once. Some structures have more than one record in an assay (separate samples or runs), and their calls can disagree. Activity calls are given as the source filed them. The calls were made as follows: active = hit-call score of the fitted dose curve at least 0.9, where 1 is the maximum; inactive = score below 0.9.

Legend:
[1] = APR_HepG2_P-H2AX_72hr: Apredica 72-hour HepG2 Assay for H2AX Phosphorylation (AID 2282916); conditions: imaging, actives raise or lower the signal;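 also: phospho-histone H2A.x immunostain intensity per cell marking DNA damage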
Outline: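 HepG2; cpd 0.39–200 uM ×10 conc, duplicates; 0.5% DMSO; 72 hr. Fix 3.7% formaldehyde 30 min RT, 0.5% Triton X-100 10 min. Anti-phospho-H2A.x 1:200 + Hoechst 2 ug/mL, 60 min RT; ArrayScan imaging.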

[2] = APR_HepG2_MitoMembPot_72hr: Apredica 72-hour HepG2 Assay for Mitochondrial Membrane Potential (AID 2282917); conditions: imaging, actives raise or lower the signal
Outline: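 Membrane potential read by MitoTracker Red CMXRos (250 nM, 30 min, pre-fixation) fluorescence imaging of HepG2 after 72 hr exposure. Ten concentrations, 0.39–200 uM, duplicate wells, 0.5% DMSO; fitted in both directions against DMSO baseline.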

[3] = APR_HepG2_MitoticArrest_72hr: Apredica 72-hour HepG2 Assay for Mitotic Arrest (AID 2282918); conditions: high-content imaging, actives raise or lower the signal
Outline: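 Read-out is phospho-histone H3 immunofluorescence with Hoechst nuclear segmentation, imaged at 20x. Human HepG2 liver cells received ten concentrations (0.39–200 uM, final DMSO 0.5% v/v) for 72 hr before fixation. Gain or loss of signal was fitted relative to DMSO.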

[4] = APR_HepG2_MicrotubuleCSK_72hr: Apredica 72-hour HepG2 Assay for Microtubule CSK Stabilty (AID 2282919); conditions: HepG2 microtubule cytoskeleton, high-content imaging, actives raise or lower the signal
Outline: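 Read-out is tubulin fluorescence intensity from high-content imaging of HepG2 cells, with nuclei identified by Hoechst 33342. Treatment lasts 72 h at 0.39–200 uM, and curves are fitted bidirectionally against the DMSO negative control.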

[5] = APR_HepG2_P-H2AX_24hr: Apredica 24-hour HepG2 Assay for H2AX Phosphorylation (AID 2282920); conditions: high-content imaging, actives raise or lower the signal
Outline: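 HepG2, 24 hr, cpd 0.39–200 uM (10 conc, duplicate), DMSO 0.5% v/v final. Fix 3.7% formaldehyde, Triton X-100 permeabilize, anti-phospho-H2A.x 1:200 + Hoechst 2 ug/mL. Imaged, bidirectional fit vs DMSO.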

[6] = APR_HepG2_StressKinase_72hr: Apredica 72-hour HepG2 Assay for Stress Kinase (AID 2282921); conditions: HepG2 stress kinase (phospho-c-Jun) imaging, actives raise or lower the signal
Outline: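 Dose 0.39–200 uM (10 pts, duplicate), 0.5% DMSO; 72 h; fix 3.7% formaldehyde 30 min RT; Triton permeabilize; anti-phospho-c-Jun/Cy3 + Hoechst 60 min RT; image 20x; fit gain/loss vs DMSO.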

[7] = APR_HepG2_StressKinase_24hr: Apredica 24-hour HepG2 Assay for Stress Kinase (AID 2282922); conditions: HepG2 stress kinase (phospho-c-Jun) imaging, actives raise or lower the signal
Outline: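 HepG2, 24 hr dosing, 0.39–200 uM in duplicate, 0.5% DMSO; formaldehyde fix (3.7%), 0.5% Triton X-100; anti-phospho-c-Jun + Cy3 secondary, Hoechst counterstain; ArrayScan imaging; bidirectional curve fit vs DMSO baseline.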

[8] = APR_HepG2_p53Act_72hr: Apredica 72-hour HepG2 Assay for p53 Activation (AID 2282923); conditions: high-content imaging, actives raise or lower the signal;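 also: average cellular p53 protein immunofluorescence intensity in HepG2 cells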
Outline: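 10-pt conc. 0.39–200 uM, duplicate, 0.5% DMSO; 72 hr exposure; 3.7% formaldehyde fix, 0.5% Triton perm; sheep anti-p53/Cy5 + Hoechst; ArrayScan 20x, 6 images/well; gain/loss fit vs DMSO.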

[9] = APR_HepG2_MitoMass_72hr: Apredica 72-hour HepG2 Assay for Mitochondrial Mass (AID 2282924); conditions: high-content imaging, actives raise or lower the signal;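 also: MitoTracker Red CMXRos stain intensity per cell imaged as mitochondrial mass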
Outline: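 HepG2, 72 hr cmpd, 10 conc 0.39–200 uM in dup, DMSO 0.5% v/v. MitoTracker Red CMXRos 250 nM 30 min pre-fix; formaldehyde 3.7% fix 30 min RT. HCS imaging, gain/loss fit vs DMSO.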

[10] = APR_HepG2_NuclearSize_72hr: Apredica 72-hour HepG2 Assay for Nuclear Size (AID 2282925); conditions: high-content imaging, actives raise or lower the signal
Outline: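 HepG2; cpd 0.39–200 uM, 10 conc, duplicate; 72 h; DMSO 0.5% v/v; fix 3.7% formaldehyde 30 min RT; Triton permeabilization; Hoechst 2 ug/mL; HCS imaging 20x; nuclear diameter; gain/loss fit vs DMSO.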

[11] = ATG_CRE_CIS: Attagene CIS-FACTORIAL HepG2 Assay for human cAMP Responsive Element (CRE) binding protein 3 (AID 2282926); conditions: HepG2 CRE cis-reporter, Attagene multiplexed mRNA; actives raise or lower the signal
Outline: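 Human liver HepG2, transient MRTU transfection, 24 h compound exposure. Total RNA → oligo(dT) RT → PCR → 6-FAM primer extension → HpaI cut → CE. Activity called both directions vs DMSO.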

[12] = biological target: CCAAT/enhancer-binding protein beta (Homo sapiens) (UniProt P17676); test: ATG_C_EBP_CIS: Attagene CIS-FACTORIAL HepG2 Assay for human CCAAT/Enhancer Binding Protein (C/EBP) beta (AID 2282927); conditions: HepG2 Attagene cis-factorial transcription factor reporter; actives raise or lower the signal
CCAAT/enhancer-binding protein beta (Homo sapiens), sequence (P17676 whole entry, looked up): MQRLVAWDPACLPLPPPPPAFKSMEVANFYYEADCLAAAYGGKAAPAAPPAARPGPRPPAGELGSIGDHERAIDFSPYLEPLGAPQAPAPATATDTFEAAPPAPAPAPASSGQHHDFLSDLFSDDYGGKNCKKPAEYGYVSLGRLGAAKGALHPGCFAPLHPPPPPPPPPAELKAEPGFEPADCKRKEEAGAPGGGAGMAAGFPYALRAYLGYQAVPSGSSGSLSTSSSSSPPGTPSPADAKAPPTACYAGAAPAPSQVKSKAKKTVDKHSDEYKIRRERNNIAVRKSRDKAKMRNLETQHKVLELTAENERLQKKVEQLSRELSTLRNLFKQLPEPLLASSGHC
Outline: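 Endogenous transcription factor activity in human liver HepG2 cells is inferred from induction of a CEBPB-linked reporter mRNA. Exposure lasts 24 h; activity is fitted in both directions relative to DMSO.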

[13] = ATG_CMV_CIS: Attagene CIS-FACTORIAL HepG2 Assay for human CMV (Internal Marker) (AID 2282928); conditions: HepG2 CMV promoter reporter, transcription factor profiling; actives raise or lower the signal;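 also: endpoint acts as a background internal control marker rather than a target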
Outline: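 CMV internal-marker background readout in transiently transfected HepG2 cells bearing cis-regulated reporter units. Reporter mRNA is measured 24 h after dosing by RT-PCR and capillary electrophoresis, with bidirectional fitting against DMSO.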

[14] = ATG_DR4_LXR_CIS: Attagene CIS-FACTORIAL HepG2 Assay for human Liver X Receptor (LXR), DR4 submotif (AID 2282929); conditions: HepG2 Attagene DR4 cis-reporter, mRNA transcription; actives raise or lower the signal
Outline: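 The endpoint is DR4-element-driven reporter transcripts after 24 h chemical exposure of transfected HepG2 cells. These were measured via RT-PCR and capillary electrophoresis, and gain or loss of signal was fitted relative to DMSO controls.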

[15] = biological target: Aryl hydrocarbon receptor (Homo sapiens) (UniProt P35869); test: ATG_Ahr_CIS: Attagene CIS-FACTORIAL HepG2 Assay for human Aryl Hydrocarbon Receptor (Ahr) (AID 2282930); conditions: HepG2 AhR cis-factorial reporter transcription; actives raise or lower the signal
Aryl hydrocarbon receptor (Homo sapiens), sequence (P35869 whole entry, looked up): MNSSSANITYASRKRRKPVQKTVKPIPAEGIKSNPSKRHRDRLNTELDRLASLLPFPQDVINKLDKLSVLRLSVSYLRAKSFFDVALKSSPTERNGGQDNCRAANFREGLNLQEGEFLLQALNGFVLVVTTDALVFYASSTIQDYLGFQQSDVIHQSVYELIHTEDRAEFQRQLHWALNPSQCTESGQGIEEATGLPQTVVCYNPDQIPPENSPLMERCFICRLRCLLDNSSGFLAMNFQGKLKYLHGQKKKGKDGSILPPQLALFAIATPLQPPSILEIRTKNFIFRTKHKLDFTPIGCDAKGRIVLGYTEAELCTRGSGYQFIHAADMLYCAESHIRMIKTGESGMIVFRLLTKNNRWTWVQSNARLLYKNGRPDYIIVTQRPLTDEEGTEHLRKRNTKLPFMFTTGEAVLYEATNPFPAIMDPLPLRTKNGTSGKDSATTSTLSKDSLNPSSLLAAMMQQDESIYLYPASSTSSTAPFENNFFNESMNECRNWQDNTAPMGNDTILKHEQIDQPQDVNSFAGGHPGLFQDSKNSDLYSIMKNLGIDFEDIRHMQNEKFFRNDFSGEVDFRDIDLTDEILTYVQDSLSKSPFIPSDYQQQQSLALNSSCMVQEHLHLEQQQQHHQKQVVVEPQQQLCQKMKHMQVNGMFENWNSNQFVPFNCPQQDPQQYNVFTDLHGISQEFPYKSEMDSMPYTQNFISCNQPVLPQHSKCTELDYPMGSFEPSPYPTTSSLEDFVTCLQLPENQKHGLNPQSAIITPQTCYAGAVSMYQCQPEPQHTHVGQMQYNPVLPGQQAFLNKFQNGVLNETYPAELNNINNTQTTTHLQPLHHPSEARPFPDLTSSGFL
Outline: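 Transient MRTU transfection of HepG2 → 24 h compound exposure → total RNA, oligo(dT) RT → PCR, 6-FAM extension, HpaI cut → CE fluorescence. DMSO = baseline; bidirectional curve fit.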

[16] = ATG_AP_1_CIS: Attagene CIS-FACTORIAL HepG2 Assay for human Activator Protein 1 (AP-1) (AID 2282931); conditions: HepG2 Attagene cis-factorial AP-1 reporter mRNA; actives raise or lower the signal
Outline: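 Readout is reporter transcript level from endogenous transcription factor activity, quantified by RT-PCR with fluorescent primer extension and capillary electrophoresis. Transiently transfected HepG2 cells, 24 h exposure. Curves fitted both directions versus DMSO.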

[17] = ATG_AP_2_CIS: Attagene CIS-FACTORIAL HepG2 Assay for human Activator Protein 2 (AP-2) (AID 2282932); conditions: HepG2 AP-2 cis-reporter, Attagene transcription factor profiling; actives raise or lower the signal
Outline: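 HepG2, transient MRTU transfection, cis-regulated reporters; 24 h compound exposure; RNA isolated, RT-PCR, 6-FAM labelling, HpaI digest, CE fluorescence. DMSO = negative control/baseline, bidirectional fit.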

[18] = ATG_BRE_CIS: Attagene CIS-FACTORIAL HepG2 Assay for human Bone Morphogenetic Protein (BMP) Response Element (BRE) (AID 2282933); conditions: HepG2 BMP response element reporter, Attagene transcription factor profiling; actives raise or lower the signal
Outline: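 Transient MRTU transfection of human HepG2 liver cells; 24 h compound treatment; total RNA isolated, reverse-transcribed, PCR-amplified, 6-FAM labelled, HpaI-cut, capillary electrophoresis. DMSO = negative control/baseline, bidirectional fit.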

[19] = biological target: Retinoic acid receptor alpha (Homo sapiens) (UniProt P10276); test: ATG_DR5_RAR_CIS: Attagene CIS-FACTORIAL HepG2 Assay for human Retinoic Acid Receptor Alpha (RARE), DR5 submotif (AID 2282934); conditions: HepG2 Attagene cis-factorial RARE DR5 reporter, mRNA; actives raise or lower the signal;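 as to AC50: reporter responds to endogenous RAR alpha beta and gamma in HepG2 not RARA alone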
Retinoic acid receptor alpha (Homo sapiens), sequence (P10276 whole entry, looked up): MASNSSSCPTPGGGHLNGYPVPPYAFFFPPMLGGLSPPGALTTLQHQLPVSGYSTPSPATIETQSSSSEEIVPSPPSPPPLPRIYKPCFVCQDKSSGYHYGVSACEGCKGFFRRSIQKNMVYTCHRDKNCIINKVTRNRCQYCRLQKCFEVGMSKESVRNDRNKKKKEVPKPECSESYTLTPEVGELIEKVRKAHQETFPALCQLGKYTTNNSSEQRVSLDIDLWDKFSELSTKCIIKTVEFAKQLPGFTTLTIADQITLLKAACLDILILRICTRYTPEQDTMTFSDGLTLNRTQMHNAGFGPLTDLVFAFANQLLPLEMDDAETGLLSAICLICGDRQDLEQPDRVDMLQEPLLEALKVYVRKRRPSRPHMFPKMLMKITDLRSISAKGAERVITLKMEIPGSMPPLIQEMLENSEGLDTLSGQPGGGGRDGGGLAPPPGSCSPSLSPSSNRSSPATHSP
Outline: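 Transient MRTU transfection of HepG2; 24 h compound treatment; TriZol RNA, oligo(dT) RT, PCR, FAM labelling, capillary electrophoresis. Bidirectional fit vs DMSO. Endogenous TF activity at DR5 RARE.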

[20] = biological target: Transcription factor E2F1 (Homo sapiens) (UniProt Q01094); test: ATG_E2F_CIS: Attagene CIS-FACTORIAL HepG2 Assay for human E2F Transcription Factor 1 (AID 2282935); conditions: HepG2 Attagene cis-reporter, E2F reporter RNA transcripts; actives raise or lower the signal
Transcription factor E2F1 (Homo sapiens), sequence (Q01094 whole entry, looked up): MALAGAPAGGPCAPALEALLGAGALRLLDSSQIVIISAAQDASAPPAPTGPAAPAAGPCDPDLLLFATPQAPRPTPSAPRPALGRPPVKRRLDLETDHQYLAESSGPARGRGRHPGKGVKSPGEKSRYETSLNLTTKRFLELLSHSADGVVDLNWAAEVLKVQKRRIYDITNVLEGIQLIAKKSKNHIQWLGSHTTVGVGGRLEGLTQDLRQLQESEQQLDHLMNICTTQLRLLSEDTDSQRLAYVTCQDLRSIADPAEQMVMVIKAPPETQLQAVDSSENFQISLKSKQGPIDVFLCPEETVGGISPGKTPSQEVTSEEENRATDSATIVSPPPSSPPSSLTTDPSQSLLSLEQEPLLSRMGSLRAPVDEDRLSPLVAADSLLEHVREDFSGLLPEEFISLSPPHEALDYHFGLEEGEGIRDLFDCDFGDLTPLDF
Outline: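 Cis-element reporter mRNA induction in transiently transfected HepG2, 24 h exposure. Activity fitted in both directions relative to DMSO negative control.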

Measured: AC50

CCCCCCCCCCCO
active: [3] 105 µM | [5] 100 µM
inactive: all other assays above

CC[C@H](NC(=O)c1cc(F)ccc1NS(=O)(=O)c1cccc2cccnc12)c1ccccc1
active: [3] 92.5 µM
not listed: [14]
inactive: all other assays above

CC[C@@H]1C[C@H](N(Cc2cc(C(F)(F)F)cc(C(F)(F)F)c2)C(C)=O)c2cc(C(F)(F)F)ccc2N1C(=O)OC(C)C
active: [19] 362 nM
not listed: [1] | [2] | [14]
inactive: all other assays above

CCCC(=O)OCCC(C)C
not listed: [1] | [2] | [14]
inactive: all other assays above

CO[C@H]1/C=C/O[C@@]2(C)Oc3c(C)c(O)c4c(O)c(c(/C=N/N5CCN(C)CC5)c(O)c4c3C2=O)NC(=O)/C(C)=C\C=C\[C@H](C)[C@H](O)[C@@H](C)[C@@H](O)[C@@H](C)[C@H](OC(C)=O)[C@@H]1C
active: [3] 46.2 µM | [15] 37.4 µM
inactive: [4] | [5] | [6] | [7] | [8] | [9] | [10] | [11] | [12] | [13] | [14] | [15] | [16] | [17] | [18] | [19] | [20]

CCN(Cc1cccnc1)C(=O)c1cccc(Cl)c1[C@]1(C)C(=O)N(Cc2ccc(OC)cc2OC)c2ccc(Cl)cc21
active: [3] 21.8 µM | [8] 29.4 µM | [11] 10.8 µM | [13] 8.21 µM | [14] 7.45 µM | [15] 1.75 µM | [16] 10.3 µM | [19] 293 nM | [20] 7.42 µM
not listed: [1] | [2]
inactive: all other assays above

COc1cccc([C@H](O)C2CCN(CCc3ccc(F)cc3)CC2)c1OC
active: [3] 102 µM | [4] 103 µM | [14] 100 µM
not listed: [1] | [2]
inactive: all other assays above

CN1C(=O)CC[C@H]1c1cccnc1
not listed: [1] | [19]
inactive: all other assays above

O=C(O)Cc1cc(I)c(Oc2ccc(O)c(I)c2)c(I)c1
active: [16] 160 µM and 100 µM and 74.8 µM | [17] 50.9 µM | [18] 89 µM
inactive: [3] | [4] | [5] | [6] | [7] | [8] | [9] | [10] | [11] | [12] | [13] | [15] | [16] | [17] | [18] | [19] | [20]

Cc1cc(F)ccc1-c1cc(N2CC[C@@H](O)[C@H]2CO)ncc1N(C)C(=O)C(C)(C)c1cc(C(F)(F)F)cc(C(F)(F)F)c1
active: [3] 74 µM | [5] 53.8 µM | [8] 65 µM
not listed: [1] | [2]
inactive: all other assays above

CC(C)(O)c1ccc(CNC(=O)c2cccnc2Oc2ccc3nonc3c2)cc1
not listed: [1] | [2] | [14]
inactive: all other assays above

CC(O)CC(C)(C)O (stereo not given)
active: [2] 1.62 µM | [17] 0.0125 µM
inactive: [3] | [4] | [5] | [6] | [7] | [8] | [9] | [10] | [11] | [12] | [13] | [14] | [15] | [16] | [17] | [18] | [19] | [20]

CC(C)(c1cc(Br)c(O)c(Br)c1)c1cc(Br)c(O)c(Br)c1
active: [3] 69 µM | [5] 70.7 µM | [8] 47.8 µM | [9] 51.4 µM | [10] 77.7 µM | [11] 46 µM and 44.2 µM | [13] 53.3 µM and 58.5 µM | [16] 58.4 µM and 53.2 µM | [17] 55.8 µM | [18] 46.6 µM | [19] 25.6 µM and 14.2 µM
inactive: [2] | [4] | [6] | [7] | [12] | [17] | [18] | [20]
